Experimental data published in the supplement of paper PMC10849652.
The full data set covers some 8,800 targets. This sample favours those with a hit. About 0.5% of all pairs of compound and target were hits.

Experiments:
Experiment in all cases: log2 fold change, soluble protein after heating vs DMSO (PISA); higher = thermal stabilisation; K562 lysate, 10 uM; active = over 0.2 and 3.5 SD of the protein, either way, in both replicates (recomputed)
ibrutinib = compound: C=CC(=O)N1CCC[C@@H](n2nc(-c3ccc(Oc4ccccc4)cc3)c3c(N)ncnc32)C1 [ibrutinib]
Summary of the method: (§1)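 Thermal stability, expressed as log-two fold change relative to solvent controls, is given from duplicates. Crude K562 extract in PBS pH 7.4 with 1 mM MgCl2, at 1 mg/mL protein, was treated with 10 μM compound for 30 min and heated in aliquots for 3 min across 48°C-58°C. After pooling, adjustment to 0.5% NP-40 at 4°C and centrifugation at 21,000xg for 90 min, supernatant protein was measured by TMTpro 16plex LC-MS/MS with channel sums equalised.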

[1] = compound: CC(=O)c1cnc2ccc(-c3cc(Cl)c(O)c(Cl)c3)nc2c1N[C@H]1CC[C@H](CN(C)C)CC1
Summary of the method: as §1

ralimetinib = compound: CC(C)(C)Cn1c(N)nc2ccc(-c3[nH]c(C(C)(C)C)nc3-c3ccc(F)cc3)nc21 [ralimetinib]
Summary of the method: as §1

[2] = compound: CC(C)(O)CC(=O)NCCn1ccc2ncnc(Nc3ccc(Oc4cccc(C(F)(F)F)c4)c(Cl)c3)c21
Summary of the method: as §1

[3] = compound: CC(C)C1=C2N=C(C=C(N2N=C1)NCC3=CC=CC=C3)NCCCCCCN
Summary of the method: as §1

[4] = compound: CC1=C(C(CC(=O)N1)C2=CC=C(C=C2)C(F)(F)F)C(=O)NC3=C(C=C4C(=C3)C=NN4)F
Summary of the method: as §1

[5] = compound: CC1=C(C2=C(C=C1)C(=O)C3=CC=CC=C3N2CCCN)C
Summary of the method: as §1

[6] = compound: CC1=C(C=C(C=C1)NC(=O)C2=CC(=CC=C2)C(C)(C)C#N)NC3=CC4=C(C=C3)N=CN(C4=O)C
Summary of the method: as §1

[7] = compound: CC1=C(C=C(C=C1)NC(=O)C2=CC(=CC=C2)N(C)C)NC(=O)C3=CC=C(C=C3)O
Summary of the method: as §1

[8] = compound: CC1=CC=C(C=C1)SC2=C3C=C(SC3=CN=C2)C(=O)N
Summary of the method: as §1

vemurafenib = compound: CCCS(=O)(=O)Nc1ccc(F)c(C(=O)c2c[nH]c3ncc(-c4ccc(Cl)cc4)cc23)c1F [vemurafenib]
Summary of the method: as §1

[9] = compound: CCCS(=O)(=O)Nc1ccc(F)c(C(=O)c2c[nH]c3ncc(Cl)cc23)c1F
Summary of the method: as §1

barasertib = compound: CCN(CCCOc1ccc2c(Nc3cc(CC(=O)Nc4cccc(F)c4)[nH]n3)ncnc2c1)CCOP(=O)(O)O [barasertib]
Summary of the method: as §1

[10] = compound: CC[C@@H]1C(=O)N(C)c2cnc(Nc3ccc(C(=O)NC4CCN(C)CC4)cc3OC)nc2N1C1CCCC1
Summary of the method: as §1

volasertib = compound: CC[C@@H]1C(=O)N(C)c2cnc(Nc3ccc(C(=O)N[C@H]4CC[C@H](N5CCN(CC6CC6)CC5)CC4)cc3OC)nc2N1C(C)C [volasertib]
Summary of the method: as §1

[11] = compound: CCn1c(C(=O)N(C2CC2)C2CC2)cc2c3c(ncn3C)c(Nc3cc(C)n(C)n3)nc21
Summary of the method: as §1

[12] = compound: CCn1cc(-c2ccnc3[nH]c(-c4cccc(CN(C)C)c4)cc23)c(-c2ccc(NC(=O)N(C)C)cc2)n1
Summary of the method: as §1

[13] = compound: CN1CCC(CNc2ccc3ncc(-c4cccc(OC(F)(F)F)c4)n3n2)CC1
Summary of the method: as §1

saracatinib = compound: CN1CCN(CCOc2cc(OC3CCOCC3)c3c(Nc4c(Cl)ccc5c4OCO5)ncnc3c2)CC1 [saracatinib]
Summary of the method: as §1

sotrastaurin = compound: CN1CCN(c2nc(C3=C(c4c[nH]c5ccccc45)C(=O)NC3=O)c3ccccc3n2)CC1 [sotrastaurin]
Summary of the method: as §1

Measured: log2 fold change

TRAPPC10 (UniProt P48553)
inactive: ibrutinib -0.006 | [1] -0.004 | ralimetinib 0.025 | [2] -0.03 | [3] 0.027 | [4] 0.002 | [5] -0.029 | [6] 0.019 | [7] 0.02 | [8] -0.004 | vemurafenib 0.022 | [9] 0.009 | barasertib 0.027 | [10] -0.063 | volasertib -0.052 | [11] 0.022 | [12] -0.061 | [13] 0.071 | saracatinib 0.016 | sotrastaurin -0.039

TRMT2A (UniProt Q8IZ69)
inactive: ibrutinib 0.002 | [1] 0.005 | ralimetinib 0.026 | [2] -0.005 | [3] 0.001 | [4] 0.012 | [5] -0.007 | [6] -0.03 | [7] 0.035 | [8] 0.008 | vemurafenib -0.028 | [9] 0.004 | barasertib 0.016 | [10] -0.019 | volasertib -0.045 | [11] 0.005 | [12] -0.016 | [13] 0.009 | saracatinib -0.007 | sotrastaurin 0.002

TUBB (UniProt P07437)
inactive: ibrutinib -0.013 | [1] 0.011 | ralimetinib 0.038 | [2] -0.009 | [3] 0.037 | [4] 0.049 | [5] 0.003 | [6] 0.007 | [7] 0.014 | [8] 0.009 | vemurafenib 0.018 | [9] 0.003 | barasertib -0.051 | [10] -0.02 | volasertib -0.063 | [11] -0.017 | [12] -0.041 | [13] 0.004 | saracatinib 0.029 | sotrastaurin 0.017

TMEM87B (UniProt Q96K49)
inactive: ibrutinib -0.076 | [1] -0.017 | ralimetinib -0.003 | [2] -0.001 | [3] -0.047 | [4] -0.011 | [5] -0.01 | [6] -0.012 | [7] 0.028 | [8] -0.012 | vemurafenib -0.004 | [9] 0.047 | barasertib 0.091 | [10] 0.018 | volasertib 0.005 | [11] -0.006 | [12] 0.074 | [13] -0.032 | saracatinib -0.166 | sotrastaurin 0.026

TUBGCP4 (UniProt Q9UGJ1)
inactive: ibrutinib 0 | [1] -0.051 | ralimetinib 0.052 | [2] -0.037 | [3] 0 | [4] 0.021 | [5] -0.048 | [6] -0.002 | [7] 0.05 | [8] 0.043 | vemurafenib 0.088 | [9] 0.028 | barasertib 0.116 | [10] 0.039 | volasertib -0.027 | [11] 0.026 | [12] 0.013 | [13] -0.077 | saracatinib 0.025 | sotrastaurin 0.109

TLE3 isoform 4 (UniProt Q04726)
Chain of UniProt Q04726 (Q04726 whole entry, looked up): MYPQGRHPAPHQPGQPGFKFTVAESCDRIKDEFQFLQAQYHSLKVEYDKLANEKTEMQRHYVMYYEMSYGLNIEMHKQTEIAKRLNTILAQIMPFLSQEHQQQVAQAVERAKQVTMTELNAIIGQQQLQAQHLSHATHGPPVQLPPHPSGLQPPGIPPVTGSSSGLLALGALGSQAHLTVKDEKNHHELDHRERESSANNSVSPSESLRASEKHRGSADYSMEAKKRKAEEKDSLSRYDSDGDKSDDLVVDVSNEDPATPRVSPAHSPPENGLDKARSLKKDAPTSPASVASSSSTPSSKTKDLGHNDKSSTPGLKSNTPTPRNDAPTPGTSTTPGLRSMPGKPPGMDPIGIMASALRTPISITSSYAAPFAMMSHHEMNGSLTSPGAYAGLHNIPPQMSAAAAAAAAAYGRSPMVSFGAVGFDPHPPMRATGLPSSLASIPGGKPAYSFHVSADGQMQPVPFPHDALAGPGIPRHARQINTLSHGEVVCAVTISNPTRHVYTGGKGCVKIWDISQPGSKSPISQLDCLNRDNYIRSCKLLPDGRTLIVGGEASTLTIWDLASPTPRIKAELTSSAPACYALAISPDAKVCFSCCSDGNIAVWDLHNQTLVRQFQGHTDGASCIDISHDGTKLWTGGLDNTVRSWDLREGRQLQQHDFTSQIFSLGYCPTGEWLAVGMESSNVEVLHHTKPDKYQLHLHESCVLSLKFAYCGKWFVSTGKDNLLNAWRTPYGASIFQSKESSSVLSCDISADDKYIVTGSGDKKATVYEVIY
inactive: ibrutinib -0.002 | [1] -0.01 | ralimetinib 0.003 | [2] -0.005 | [3] 0 | [4] -0.023 | [5] 0.012 | [6] -0.016 | [7] 0.003 | [8] -0.022 | vemurafenib 0.009 | [9] 0.01 | barasertib 0.005 | [10] 0.065 | volasertib 0.021 | [11] 0.027 | [12] -0.001 | [13] 0.01 | saracatinib 0.017 | sotrastaurin -0.017

TRIM33 (UniProt H0Y612)
inactive: ibrutinib 0.016 | [1] -0.003 | ralimetinib 0.135 | [2] -0.084 | [3] 0.068 | [4] -0.099 | [5] -0.004 | [6] -0.031 | [7] -0.009 | [8] -0.012 | vemurafenib 0.012 | [9] 0.007 | barasertib 0.087 | [10] 0.018 | volasertib 0.012 | [11] 0.093 | [12] -0.017 | [13] 0.051 | saracatinib -0.078 | sotrastaurin 0.006

UFM1 (UniProt P61960)
inactive: ibrutinib 0.059 | [1] 0.072 | ralimetinib 0.008 | [2] -0.014 | [3] -0.003 | [4] -0.04 | [5] -0.007 | [6] -0.097 | [7] -0.038 | [8] 0.109 | vemurafenib -0.249 | [9] -0.035 | barasertib 0.039 | [10] 0.044 | volasertib 0.047 | [11] 0.014 | [12] 0.491 | [13] -0.338 | saracatinib 0.016 | sotrastaurin 0.028

UBR1 (UniProt Q8IWV7)
Chain of UniProt Q8IWV7 (Q8IWV7 whole entry, looked up): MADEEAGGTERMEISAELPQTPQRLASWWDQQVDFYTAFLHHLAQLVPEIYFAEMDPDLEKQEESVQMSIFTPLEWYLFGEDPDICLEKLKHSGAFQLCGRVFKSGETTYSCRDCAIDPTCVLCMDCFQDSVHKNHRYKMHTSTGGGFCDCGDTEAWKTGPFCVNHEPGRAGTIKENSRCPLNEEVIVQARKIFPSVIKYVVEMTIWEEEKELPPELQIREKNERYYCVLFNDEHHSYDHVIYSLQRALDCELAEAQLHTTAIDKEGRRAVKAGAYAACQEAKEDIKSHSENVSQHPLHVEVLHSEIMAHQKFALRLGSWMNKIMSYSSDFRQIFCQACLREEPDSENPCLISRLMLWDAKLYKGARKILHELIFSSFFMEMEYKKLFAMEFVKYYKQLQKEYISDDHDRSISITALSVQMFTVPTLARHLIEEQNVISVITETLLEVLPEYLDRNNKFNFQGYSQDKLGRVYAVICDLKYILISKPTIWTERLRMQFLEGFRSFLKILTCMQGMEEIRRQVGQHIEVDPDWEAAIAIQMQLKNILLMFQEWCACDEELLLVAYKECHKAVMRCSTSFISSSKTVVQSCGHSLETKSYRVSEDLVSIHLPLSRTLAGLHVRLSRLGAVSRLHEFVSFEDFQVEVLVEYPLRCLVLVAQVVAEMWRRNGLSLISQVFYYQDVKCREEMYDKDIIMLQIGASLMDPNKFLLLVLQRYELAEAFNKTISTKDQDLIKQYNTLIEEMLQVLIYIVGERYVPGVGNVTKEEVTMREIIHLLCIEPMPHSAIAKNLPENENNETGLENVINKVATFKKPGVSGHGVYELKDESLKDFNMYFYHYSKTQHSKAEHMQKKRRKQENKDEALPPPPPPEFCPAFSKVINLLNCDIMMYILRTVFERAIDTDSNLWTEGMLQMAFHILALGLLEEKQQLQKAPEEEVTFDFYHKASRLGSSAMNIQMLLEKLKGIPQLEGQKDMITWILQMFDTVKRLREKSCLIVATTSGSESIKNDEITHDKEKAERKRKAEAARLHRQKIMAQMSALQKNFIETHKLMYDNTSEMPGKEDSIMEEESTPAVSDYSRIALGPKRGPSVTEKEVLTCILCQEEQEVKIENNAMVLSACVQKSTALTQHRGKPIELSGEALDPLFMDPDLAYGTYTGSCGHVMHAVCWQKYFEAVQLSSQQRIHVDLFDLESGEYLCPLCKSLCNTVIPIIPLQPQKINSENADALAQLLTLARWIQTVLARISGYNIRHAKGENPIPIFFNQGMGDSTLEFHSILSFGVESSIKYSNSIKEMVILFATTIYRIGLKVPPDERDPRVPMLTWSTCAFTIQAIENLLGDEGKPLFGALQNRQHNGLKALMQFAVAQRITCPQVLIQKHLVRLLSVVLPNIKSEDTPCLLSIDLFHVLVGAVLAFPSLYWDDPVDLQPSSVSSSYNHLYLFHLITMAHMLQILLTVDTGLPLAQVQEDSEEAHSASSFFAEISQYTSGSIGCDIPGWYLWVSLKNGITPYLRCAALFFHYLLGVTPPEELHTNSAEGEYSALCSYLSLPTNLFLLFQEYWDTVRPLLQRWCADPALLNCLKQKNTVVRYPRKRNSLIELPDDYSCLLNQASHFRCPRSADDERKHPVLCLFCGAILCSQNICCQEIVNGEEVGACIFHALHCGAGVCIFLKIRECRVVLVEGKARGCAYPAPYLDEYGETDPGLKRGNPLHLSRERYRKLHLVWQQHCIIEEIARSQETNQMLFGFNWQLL
inactive: ibrutinib 0.007 | [1] 0.005 | ralimetinib 0.015 | [2] -0.044 | [3] -0.014 | [4] -0.011 | [5] 0.004 | [6] -0.004 | [7] -0.03 | [8] -0.008 | vemurafenib -0.018 | [9] 0.025 | barasertib 0.054 | [10] -0.032 | volasertib -0.07 | [11] 0.03 | [12] -0.046 | [13] -0.038 | saracatinib 0.019 | sotrastaurin 0.004

TPM1 isoform 4 (UniProt P09493)
Chain of UniProt P09493 (P09493 whole entry, looked up): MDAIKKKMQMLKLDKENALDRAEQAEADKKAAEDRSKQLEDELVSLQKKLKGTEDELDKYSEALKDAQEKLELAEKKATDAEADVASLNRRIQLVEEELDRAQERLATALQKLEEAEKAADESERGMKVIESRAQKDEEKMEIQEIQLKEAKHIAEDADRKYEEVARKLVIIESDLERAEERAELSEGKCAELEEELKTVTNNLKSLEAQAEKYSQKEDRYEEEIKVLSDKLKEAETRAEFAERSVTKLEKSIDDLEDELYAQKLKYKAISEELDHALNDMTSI
inactive: ibrutinib -0.019 | [1] 0.009 | ralimetinib 0.001 | [2] -0.011 | [3] -0.024 | [4] -0.011 | [5] 0.062 | [6] 0.011 | [7] -0.022 | [8] 0.001 | vemurafenib -0.049 | [9] -0.012 | barasertib -0.036 | [10] -0.018 | volasertib 0.033 | [11] 0.013 | [12] 0.106 | [13] -0.149 | saracatinib 0.031 | sotrastaurin -0.012

TRMT12 (UniProt Q53H54)
inactive: ibrutinib -0.083 | [1] -0.009 | ralimetinib 0.094 | [2] 0.063 | [3] -0.018 | [4] -0.081 | [5] -0.048 | [6] 0.036 | [7] 0.033 | [8] -0.031 | vemurafenib 0.059 | [9] -0.009 | barasertib 0.068 | [10] -0.17 | volasertib -0.052 | [11] 0.047 | [12] -0.303 | [13] 0.281 | saracatinib -0.021 | sotrastaurin -0.047

TRMT10A (UniProt Q8TBZ6)
Chain of UniProt Q8TBZ6 (Q8TBZ6 whole entry, looked up): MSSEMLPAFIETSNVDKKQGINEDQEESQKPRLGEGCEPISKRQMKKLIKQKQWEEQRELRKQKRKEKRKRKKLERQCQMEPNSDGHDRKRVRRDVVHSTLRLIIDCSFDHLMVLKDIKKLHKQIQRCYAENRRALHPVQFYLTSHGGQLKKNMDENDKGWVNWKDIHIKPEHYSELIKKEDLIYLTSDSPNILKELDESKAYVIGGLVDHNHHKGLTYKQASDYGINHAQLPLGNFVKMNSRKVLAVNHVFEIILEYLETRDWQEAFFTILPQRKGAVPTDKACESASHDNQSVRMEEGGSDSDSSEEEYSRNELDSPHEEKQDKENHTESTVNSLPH
inactive: ibrutinib -0.002 | [1] -0.003 | ralimetinib 0.021 | [2] -0.01 | [3] -0.033 | [4] 0.009 | [5] -0.031 | [6] 0.06 | [7] -0.022 | [8] 0.07 | vemurafenib 0.005 | [9] -0.025 | barasertib -0.08 | [10] 0.118 | volasertib -0.014 | [11] -0.005 | [12] -0.027 | [13] 0.029 | saracatinib -0.014 | sotrastaurin 0.006

TDRKH (UniProt Q9Y2W6)
inactive: ibrutinib -0.028 | [1] -0.023 | ralimetinib 0.033 | [2] -0.027 | [3] -0.02 | [4] 0.003 | [5] -0.008 | [6] -0.006 | [7] -0.005 | [8] -0.035 | vemurafenib 0.07 | [9] 0.055 | barasertib 0.031 | [10] -0.195 | volasertib -0.052 | [11] -0.003 | [12] -0.095 | [13] 0.058 | saracatinib -0.004 | sotrastaurin -0.039

TCAF2 (UniProt A6NFQ2)
Chain of UniProt A6NFQ2 (A6NFQ2 whole entry, looked up): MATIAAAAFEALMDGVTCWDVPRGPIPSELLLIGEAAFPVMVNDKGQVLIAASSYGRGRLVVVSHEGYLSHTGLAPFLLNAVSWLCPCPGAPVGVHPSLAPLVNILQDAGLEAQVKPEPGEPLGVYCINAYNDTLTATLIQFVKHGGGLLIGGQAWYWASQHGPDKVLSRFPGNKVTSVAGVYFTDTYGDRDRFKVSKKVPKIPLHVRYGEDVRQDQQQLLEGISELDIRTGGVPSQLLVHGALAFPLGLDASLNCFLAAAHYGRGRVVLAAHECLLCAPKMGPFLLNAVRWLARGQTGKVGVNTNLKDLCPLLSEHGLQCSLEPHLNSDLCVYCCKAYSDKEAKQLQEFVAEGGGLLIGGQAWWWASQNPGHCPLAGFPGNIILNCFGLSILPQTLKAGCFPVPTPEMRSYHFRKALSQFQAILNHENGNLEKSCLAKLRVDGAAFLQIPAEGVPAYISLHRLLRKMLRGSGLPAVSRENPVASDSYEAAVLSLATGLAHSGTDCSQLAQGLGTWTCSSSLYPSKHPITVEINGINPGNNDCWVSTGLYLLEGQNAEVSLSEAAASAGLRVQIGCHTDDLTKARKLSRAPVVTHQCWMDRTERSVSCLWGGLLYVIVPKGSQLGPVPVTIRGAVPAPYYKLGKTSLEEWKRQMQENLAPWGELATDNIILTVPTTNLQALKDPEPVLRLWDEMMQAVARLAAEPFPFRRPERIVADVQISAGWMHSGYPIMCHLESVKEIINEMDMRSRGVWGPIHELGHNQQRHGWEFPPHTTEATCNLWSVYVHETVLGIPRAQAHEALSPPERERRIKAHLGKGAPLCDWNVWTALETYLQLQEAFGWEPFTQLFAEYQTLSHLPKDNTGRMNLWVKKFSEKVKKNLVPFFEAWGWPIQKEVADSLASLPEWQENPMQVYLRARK
inactive: ibrutinib 0.009 | [1] -0.009 | ralimetinib 0.078 | [2] -0.017 | [3] 0.013 | [4] 0.022 | [5] 0.055 | [6] -0.005 | [7] -0.021 | [8] 0.063 | vemurafenib 0.052 | [9] 0.041 | barasertib -0.048 | [10] -0.027 | volasertib -0.049 | [11] 0.045 | [12] 0.003 | [13] -0.05 | saracatinib 0.004 | sotrastaurin -0.017

TBK1 (UniProt Q9UHD2)
Chain of UniProt Q9UHD2 (Q9UHD2 whole entry, looked up): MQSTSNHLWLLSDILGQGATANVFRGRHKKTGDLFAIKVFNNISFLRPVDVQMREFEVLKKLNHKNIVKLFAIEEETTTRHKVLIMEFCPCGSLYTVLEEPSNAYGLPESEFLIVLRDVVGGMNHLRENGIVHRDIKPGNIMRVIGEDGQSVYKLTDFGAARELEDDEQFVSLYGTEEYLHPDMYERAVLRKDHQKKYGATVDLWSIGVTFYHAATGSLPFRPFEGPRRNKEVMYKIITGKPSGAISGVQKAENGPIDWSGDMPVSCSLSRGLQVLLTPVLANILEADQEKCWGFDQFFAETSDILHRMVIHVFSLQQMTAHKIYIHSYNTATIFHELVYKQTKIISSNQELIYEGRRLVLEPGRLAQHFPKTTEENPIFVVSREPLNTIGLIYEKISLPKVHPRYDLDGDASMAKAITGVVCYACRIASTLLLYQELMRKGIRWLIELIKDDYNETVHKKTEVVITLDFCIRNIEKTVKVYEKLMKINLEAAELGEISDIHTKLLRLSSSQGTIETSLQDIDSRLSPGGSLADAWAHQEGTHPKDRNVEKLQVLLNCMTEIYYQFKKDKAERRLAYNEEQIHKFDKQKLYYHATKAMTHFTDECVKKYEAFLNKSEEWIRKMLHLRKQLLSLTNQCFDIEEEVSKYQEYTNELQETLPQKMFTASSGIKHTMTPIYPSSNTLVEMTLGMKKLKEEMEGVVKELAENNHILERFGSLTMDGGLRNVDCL
inactive: ibrutinib -0.02 | [1] 0.159 | ralimetinib -0.007 | [2] -0.035 | [3] 0.047 | [4] 0.015 | [5] -0.016 | [6] -0.034 | [7] 0.032 | [8] -0.013 | vemurafenib 0.008 | [9] 0.002 | barasertib -0.03 | [10] -0.058 | volasertib -0.064 | [11] -0.021 | [12] 0.216 | [13] 0.079 | saracatinib -0.029 | sotrastaurin -0.045

TPD52L2 isoform 7 (UniProt O43399)
Chain of UniProt O43399 (O43399 whole entry, looked up): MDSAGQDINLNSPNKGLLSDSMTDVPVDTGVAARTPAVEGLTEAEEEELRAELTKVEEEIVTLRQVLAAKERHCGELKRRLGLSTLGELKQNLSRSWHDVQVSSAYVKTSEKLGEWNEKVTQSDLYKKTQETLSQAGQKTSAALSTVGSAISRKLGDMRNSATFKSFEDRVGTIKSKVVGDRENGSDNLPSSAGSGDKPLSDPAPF
inactive: ibrutinib -0.016 | [1] 0.017 | ralimetinib -0.013 | [2] 0.01 | [3] -0.013 | [4] 0.023 | [5] -0.024 | [6] 0.007 | [7] -0.006 | [8] -0.001 | vemurafenib -0.02 | [9] -0.033 | barasertib 0.045 | [10] 0.048 | volasertib 0.017 | [11] 0.011 | [12] -0.14 | [13] 0.207 | saracatinib 0.003 | sotrastaurin 0.034
